The campaign covered roughly 5,500 compounds. About 2,000 (36%) were called active. Another 18% or so got no clear call; they are omitted. No stated cut-off is given here; in the data, active means normalized growth mostly below about 0.91 (no sharp cut-off); inconclusive means no clear call, values can overlap the other calls; inactive means mostly above about 0.92. The list shows a part of the results. Where a SMILES comes first, the peptide text is derived from it.
Assay: chemical genetic growth profiling, strain panel (AID 1159580);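 further: tested at 20 µM; growth read once vehicle control cultures reached saturation at 30 °C; 1 = growth at the plate median or of vehicle wells; lower values mean less growth of the strain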
Details: growth OD
[1] = S. cerevisiae deletion strains, locus YAL013W, strain DEP1, active compounds read low
[2] = S. cerevisiae deletion strains, locus YBR021W, strain FUR4, active compounds read low
[3] = S. cerevisiae deletion strains, locus YBR229C, strain ROT2, active compounds read low
[4] = S. cerevisiae deletion strains, locus YCL029C, strain bik1, active compounds read low
[5] = S. cerevisiae deletion strains, locus YDL035C, strain GPR1, active compounds read low
[6] = S. cerevisiae deletion strains, locus YDL074C, strain BRE1, active compounds read low
[7] = S. cerevisiae deletion strains, locus YDL101C, strain DUN1, active compounds read low
[8] = S. cerevisiae deletion strains, locus YDL185W, strain tfp1, active compounds read low
[9] = S. cerevisiae deletion strains, locus YDL192W, strain arf1, active compounds read low
[10] = S. cerevisiae deletion strains, locus YDR101C, strain arx1, active compounds read low
[11] = S. cerevisiae deletion strains, locus YDR162C, strain NBP2, active compounds read low
[12] = S. cerevisiae deletion strains, locus YDR318W, strain mcm21, active compounds read low
[13] = S. cerevisiae deletion strains, locus YDR388W, active compounds read low
[14] = S. cerevisiae deletion strains, locus YDR502C, strain sam2, active compounds read low
[15] = S. cerevisiae deletion strains, locus YEL061C, strain CIN8, active compounds read low
[16] = S. cerevisiae deletion strains, locus YER110C, active compounds read low
[17] = S. cerevisiae deletion strains, locus YER155C, strain BEM2, active compounds read low
[18] = S. cerevisiae deletion strains, locus YER167W, strain BCK2, active compounds read low
[19] = S. cerevisiae deletion strains, locus YGL078C, strain dbp3, active compounds read low
[20] = S. cerevisiae deletion strains, locus YGL086W, strain mad1, active compounds read low
[21] = S. cerevisiae deletion strains, locus YGL248W, strain PDE1, active compounds read low
[22] = S. cerevisiae deletion strains, locus YGR135W, strain pre9, active compounds read low
[23] = S. cerevisiae deletion strains, locus YGR229C, strain SMI1, active compounds read low
[24] = S. cerevisiae deletion strains, locus YGR252W, strain gcn5, active compounds read low
[25] = S. cerevisiae deletion strains, locus YHR030C, strain SLT2, active compounds read low
[26] = S. cerevisiae deletion strains, locus YHR079C, strain IRE1 (second series), active compounds read low
[27] = S. cerevisiae deletion strains, locus YHR094C, strain hxt1, active compounds read low
[28] = S. cerevisiae deletion strains, locus YHR129C, strain ARP1, active compounds read low
[29] = S. cerevisiae deletion strains, locus YHR200W, strain rpn10, active compounds read low
[30] = S. cerevisiae deletion strains, locus YIL066C, strain RNR3, active compounds read low
[31] = S. cerevisiae deletion strains, locus YIL073C, strain SPO22, active compounds read low
[32] = S. cerevisiae deletion strains, locus YIR030C, strain dcg1, active compounds read low
[33] = S. cerevisiae deletion strains, locus YJL095W, strain BCK1, active compounds read low
[34] = S. cerevisiae deletion strains, locus YJL134W, strain LCB3, active compounds read low
[35] = S. cerevisiae deletion strains, locus YJL168C, strain set2, active compounds read low
[36] = S. cerevisiae deletion strains, locus YJL187C, strain SWE1 (second series), active compounds read low
[37] = S. cerevisiae deletion strains, locus YJR043C, strain POL32, active compounds read low
[38] = S. cerevisiae deletion strains, locus YKL009W, strain mrt4, active compounds read low
[39] = S. cerevisiae deletion strains, locus YKL068W, active compounds read low
[40] = S. cerevisiae deletion strains, locus YKL085W, strain MDH1 (second series), active compounds read low
[41] = S. cerevisiae deletion strains, locus YKL085W, strain MDH1, active compounds read low
[42] = S. cerevisiae deletion strains, locus YKL190W, strain CNB1, active compounds read low
[43] = S. cerevisiae deletion strains, locus YKR001C, strain vps1, active compounds read low
[44] = S. cerevisiae deletion strains, locus YLR039C, strain RIC1, active compounds read low
[45] = S. cerevisiae deletion strains, locus YLR058C, strain SHM2, active compounds read low
[46] = S. cerevisiae deletion strains, locus YLR102C, strain apc9, active compounds read low
[47] = S. cerevisiae deletion strains, locus YLR262C, strain YPT6, active compounds read low
[48] = S. cerevisiae deletion strains, locus YLR268W, strain sec22, active compounds read low
[49] = S. cerevisiae deletion strains, locus YLR330W, strain CHS5, active compounds read low
[50] = S. cerevisiae deletion strains, locus YLR342W, strain FKS1 (second series), active compounds read low
[51] = S. cerevisiae deletion strains, locus YLR371W, strain rom2, active compounds read low
[52] = S. cerevisiae deletion strains, locus YLR418C, strain cdc73, active compounds read low
[53] = S. cerevisiae deletion strains, locus YML016C, strain PPZ1, active compounds read low
[54] = S. cerevisiae deletion strains, locus YML032C, strain rad52, active compounds read low
[55] = S. cerevisiae deletion strains, locus YML124C, strain tub3, active compounds read low
[56] = S. cerevisiae deletion strains, locus YMR078C, strain ctf18, active compounds read low
[57] = S. cerevisiae deletion strains, locus YMR223W, strain ubp8, active compounds read low
[58] = S. cerevisiae deletion strains, locus YMR263W, strain SAP30, active compounds read low
[59] = S. cerevisiae deletion strains, locus YMR307W, strain GAS1, active compounds read low
[60] = S. cerevisiae deletion strains, locus YNL067W, strain RPL9B, active compounds read low
[61] = S. cerevisiae deletion strains, locus YNL233W, strain BNI4, active compounds read low
[62] = S. cerevisiae deletion strains, locus YNL250W, strain rad50, active compounds read low
[63] = S. cerevisiae deletion strains, locus YNL271C, strain bni1, active compounds read low
[64] = S. cerevisiae deletion strains, locus YNL298W, strain CLA4, active compounds read low
[65] = S. cerevisiae deletion strains, locus YNL307C, strain MCK1, active compounds read low
[66] = S. cerevisiae deletion strains, locus YNL322C, strain KRE1, active compounds read low
[67] = S. cerevisiae deletion strains, locus YNR052C, strain pop2, active compounds read low
[68] = S. cerevisiae deletion strains, locus YOL006C, strain TOP1, active compounds read low
[69] = S. cerevisiae deletion strains, locus YOL012C, strain htz1
[70] = S. cerevisiae deletion strains, locus YOL147C, strain pex11, active compounds read low
[71] = S. cerevisiae deletion strains, locus YOR061W, strain CKA2, active compounds read low
[72] = S. cerevisiae deletion strains, locus YOR069W, strain VPS5, active compounds read low
[73] = S. cerevisiae deletion strains, locus YOR136W, strain idh2, active compounds read low
[74] = S. cerevisiae deletion strains, locus YOR144C, strain elg1, active compounds read low
[75] = S. cerevisiae deletion strains, locus YOR184W, strain ser1, active compounds read low
[76] = S. cerevisiae deletion strains, locus YOR316C, strain cot1, active compounds read low
[77] = S. cerevisiae deletion strains, locus YPR119W, strain clb2, active compounds read low
[78] = S. cerevisiae deletion strains, locus YPR141C, strain kar3, active compounds read low
[79] = S. cerevisiae deletion strains, locus YPR163C, strain tif3, active compounds read low
[80] = S. cerevisiae deletion strains, locus YPR167C, strain met16, active compounds read low
[81] = S. cerevisiae deletion strains, strain wtn01, active compounds read low

Measured: normalized growth

NCCCCC(N)C(=O)NC(Cc1ccc(O)cc1)C(=O)NC(CCCCN)C(=O)O (stereo not drawn) (H-Lys-Tyr-Lys-OH; configuration not given here)
inactive: [1] 1.01 | [2] 1 | [3] 1.01 | [4] 0.983 | [5] 1.01 | [6] 1.06 | [7] 1.02 | S. cerevisiae deletion strains, locus YDL134C, strain PPH21, active compounds read low 1.01 | [8] 0.971 | [9] 0.984 | [10] 1.01 | S. cerevisiae deletion strains, locus YDR150W, strain NUM1, active compounds read low 0.999 | [11] 1.04 | [12] 0.983 | [13] 1.01 | [14] 1 | [15] 0.996 | [16] 0.987 | [17] 0.985 | [18] 0.995 | [19] 0.988 | [20] 0.963 | [21] 1.01 | S. cerevisiae deletion strains, locus YGR078C, strain PAC10, active compounds read low 1.04 | [22] 0.999 | [23] 1.05 | [24] 0.958 | [25] 0.996 | [26] 1 | [27] 0.982 | [28] 1.01 | [29] 0.984 | [30] 1.02 | [31] 0.948 | [32] 0.995 | [33] 1.07 | [34] 0.997 | [35] 1.02 | [36] 1.01 | [37] 0.996 | S. cerevisiae deletion strains, locus YJR075W, strain HOC1, active compounds read low 1.1 | [38] 0.958 | [39] 0.987 | [40] 1.04 | [41] 1.04 | [42] 1.01 | [43] 0.979 | [44] 1.04 | [45] 0.999 | [46] 1 | [47] 1 | [48] 1.01 | [49] 0.987 | [50] 1.01 | [51] 0.983 | [52] 1.04 | [53] 1 | [54] 0.976 | [55] 0.99 | [56] 0.982 | [57] 0.981 | [58] 1.05 | [59] 1.07 | [60] 1.04 | S. cerevisiae deletion strains, locus YNL128W, strain TEP1, active compounds read low 1.05 | S. cerevisiae deletion strains, locus YNL153C, strain GIM3, active compounds read low 1.05 | [61] 1.04 | [62] 0.981 | [63] 0.99 | [64] 0.987 | [65] 0.993 | [66] 0.998 | [67] 0.99 | [68] 1.06 | [69] 0.771 | [70] 0.995 | [71] 1.01 | [72] 1 | [73] 0.998 | [74] 0.989 | [75] 0.966 | [76] 0.99 | S. cerevisiae deletion strains, locus YPL055C, strain LGE1, active compounds read low 1.11 | S. cerevisiae deletion strains, locus YPL241C, strain CIN2, active compounds read low 1 | [77] 0.998 | [78] 1 | [79] 0.982 | [80] 0.997 | [81] 1.03 | S. cerevisiae strains, strain wild type, active compounds read low 1.01

NC(N)=NCCCC(NC(=O)C(N)Cc1ccc(O)cc1)C(=O)O (configuration not stated)
active: [2] 1.25 [resistant]
inactive: [1] 1.03 | [3] 0.998 | [4] 0.969 | [5] 1.04 | [6] 1.03 | [7] 0.989 | [8] 0.962 | [9] 0.994 | [10] 0.989 | [11] 1.02 | [12] 0.991 | [13] 0.989 | [14] 0.987 | [15] 0.988 | [16] 0.971 | [17] 0.99 | [18] 1.01 | [19] 1 | [20] 0.981 | [21] 0.997 | [22] 1 | [23] 1.05 | [24] 1.23 | [25] 0.994 | [26] 0.968 | [27] 0.985 | [28] 0.99 | [29] 0.981 | [30] 1.01 | [31] 0.924 | S. cerevisiae deletion strains, locus YIL125W, strain kgd1, active compounds read low 0.995 | [32] 0.996 | [33] 0.988 | [34] 0.992 | [35] 0.989 | [36] 0.99 | [37] 1.08 | [38] 0.938 | [39] 0.968 | [40] 0.988 | [41] 0.988 | [42] 0.993 | [43] 0.982 | [44] 1 | [45] 0.991 | [46] 0.972 | [47] 1 | [48] 0.97 | [49] 0.988 | [50] 1.05 | [51] 0.99 | [52] 1.07 | [53] 0.992 | [54] 0.996 | [55] 0.995 | [56] 0.997 | [57] 1.03 | [58] 0.983 | [59] 1.31 | [60] 0.968 | [61] 1 | [62] 0.951 | [63] 1 | [64] 0.995 | [65] 0.985 | [66] 1 | [67] 0.976 | [68] 1.04 | [69] 1.32 | [70] 0.991 | [71] 0.988 | [72] 0.989 | [73] 0.978 | [74] 0.995 | [75] 0.984 | [76] 0.979 | [77] 0.988 | [78] 0.969 | [79] 1 | [80] 0.997 | [81] 0.964
